Results: PubChem BioAssay
Activity calls are given as the source filed them. Unless noted, no rule for the calls is given here.

How the values were obtained:
[1] = compounds binding Alexa647 anti-His antibody – biochemical, small-molecule microarray, 635 nm fluorescence, artefact control for SMM control protein annotation, primary screen (AID 1128); details: higher = more signal;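 also: score merges feature fluorescence with signal-to-noise for each printed compound spot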
[2] = system: Human papillomavirus type 1a E7 protein (residues 1-88); experiment: HPV1a E7 small-molecule binders, primary screen, biochemical, small-molecule microarray, residues 1-88, 635 nm (AID 1129); details: small-molecule microarray binding, fluorescence 635 nm; higher = more signal
[3] = molecular target: Focal adhesion kinase 1 (Homo sapiens) (UniProt Q05397); experiment: PTK2 protein binding on printed compound slides – biochemical, small-molecule microarray, 635/667 nm fluorescence, BSA, DTT, primary screen (AID 1130); details: 635 nm fluorescence, higher = more signal;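 also: composite of spot emission at 667 nm and signal to noise over triplicate slides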
[4] = system: Fibrinogen (Alexa647-labelled); experiment: Alexa647-fibrinogen binding to printed small molecules – biochemical, small-molecule microarray, 635/667 nm fluorescence, artefact control for SMM control-protein annotation, profiling panel (AID 1131); details: fibrinogen-A647 binding fluorescence, higher = more signal;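 also: z-score merges 667 nm fluorescence with per-spot signal-to-noise over triplicate slides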
[5] = molecular target: Follistatin (Homo sapiens) (UniProt P19883); experiment: FST protein binding to printed compounds – biochemical, small-molecule microarray, 635/667 nm fluorescence, primary screen (AID 1132); details: 635 nm fluorescence, higher = more signal
[6] = molecular target: Fibroblast growth factor 2 (Homo sapiens) (UniProt P09038); experiment: basic fibroblast growth factor binding to printed compounds – biochemical, small-molecule microarray, 635/667 nm fluorescence, primary screen (AID 1133); details: FGF2, fluorescence 635/667, higher = more signal
[7] = JC-1 mitochondrial potential readout, lung cancer cells – cell-based, A549, JC-1 fluorescence, basal, 24 h, 100 nL, profiling panel (AID 1138); details: higher = more signal;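 also: A549 lung adenocarcinoma cells under basal conditions with no added stimulus; test concentration not given here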
[8] = system: Lefty1; experiment: Lefty1 protein binding to printed compounds – biochemical, small-molecule microarray, 635/667 nm fluorescence, primary screen (AID 1139); details: fluorescence 635/667, higher = more signal
[9] = system: wheat germ agglutinin (Triticum aestivum), Alexa647-labelled; experiment: Alexa647-WGA lectin binding to printed small molecules – biochemical, small-molecule microarray, 635/667 nm fluorescence, artefact control for SMM control-protein annotation, profiling panel (AID 1140); details: WGA-A647 binding, 635 nm fluorescence, higher = more signal;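 also: score merges 667 nm feature emission with signal to noise over triplicate slides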
[10] = molecular target: Luciferin 4-monooxygenase (Photinus pyralis) (UniProt P08659); experiment: inhibition of purified Photinus pyralis luciferase – biochemical, luminescence, purified enzyme, 2006 set, primary screen (AID 1141); details: purified firefly luciferase, SteadyGlo luminescence, 30 min; higher = more signal, called active from +8 up or from −8 down;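 also: cell-free assay with purified firefly luciferase at 100 ng per well in PBS; test concentration not given here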
[11] = system: Wnt5a (protein binding on small-molecule microarray); experiment: small molecules binding Wnt5a protein – biophysical, small-molecule microarray, 635/667 nm fluorescence, primary screen (AID 1142); details: 635 nm fluorescence, higher = more signal;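 also: fluorescence read at 667 nm with signal to noise per printed feature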
[12] = ATP-based viability of Huh7 replicon cells – cell-based, CellTiter-Glo luminescence, basal, 48 h, cytotoxicity control for HCV replication inhibitor project, primary screen (AID 1143); details: higher = more signal, called active from +8 up or from −8 down;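 also: Huh7 hepatoma cells carrying a hepatitis C replication reporter with no stimulus; test concentration not given here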
[13] = Pseudomonas biofilm growth suppression – PAO1 strain, BacTiter-Glo luminescence, LB-PBS, primary screen (AID 1144); details: P. aeruginosa PAO1 biofilm, 12 h, higher = more signal
[14] = basal CRE-LacZ reporter activity in PC12 – cell-based, unstimulated, primary screen (AID 1145); details: no forskolin, luminescence, 4.5 h, higher = more signal, called active from +8 up or from −8 down
[15] = forskolin-driven CRE-LacZ activity in PC12 – cell-based, CRE-LacZ reporter, forskolin-stimulated, primary screen (AID 1146); details: luminescence, 4.5 h, higher = more signal, called active from +8 up or from −8 down;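 also: PC12 cells with 6xCRE LacZ reporter stimulated by forskolin 10 µM; beta-galactosidase reporter signal reflecting CREB driven transcription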
[16] = molecular target: Streptavidin (Streptomyces avidinii) (UniProt P22629); experiment: compounds binding control protein streptavidin – biophysical, small-molecule microarray, 635/667 nm fluorescence, artefact control for SMM compound annotation, primary screen (AID 1147); details: higher = more signal;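 also: signal reflects streptavidin binding to arrayed compounds as a control protein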
[17] = probe aInhba binding on compound microarray – biochemical, small-molecule microarray, 635/667 nm fluorescence, primary screen (AID 1148); details: higher = more signal;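 also: score merges 667nm spot fluorescence with signal-to-noise for antibody binding to printed compounds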
[18] = molecular target: Torsin-1A (Homo sapiens) (UniProt O14656); experiment: TOR1A wild-type binding on microarray – cell lysate, small-molecule microarray, lysate, 635/667 nm, primary screen (AID 1149); details: COS7 hTOR1A-WT lysate, 635 nm fluorescence, higher = more signal
[19] = molecular target: Torsin-1A (Homo sapiens) (UniProt O14656); experiment: torsin A mutant lysate binding on microarrays – cell lysate, small-molecule microarray, COS7 lysate, 635/667 nm fluorescence, primary screen (AID 1150); details: COS7 hTOR1A mutant lysate, 635 nm fluorescence, higher = more signal;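 also: score pools 667 nm emission and signal to noise measuring lysate protein binding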
[20] = system: Sonic hedgehog protein (Shh); experiment: Sonic hedgehog microarray binding compounds – biochemical, small-molecule microarray, 635/667 nm fluorescence, primary screen (AID 1151); details: 635 nm fluorescence, higher = more signal;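 also: Shh protein binding to compounds spotted on small-molecule microarray slides; score combines spot fluorescence intensity with signal-to-noise across triplicate slides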

Streptavidin (Streptomyces avidinii), sequence (P22629 whole entry, looked up): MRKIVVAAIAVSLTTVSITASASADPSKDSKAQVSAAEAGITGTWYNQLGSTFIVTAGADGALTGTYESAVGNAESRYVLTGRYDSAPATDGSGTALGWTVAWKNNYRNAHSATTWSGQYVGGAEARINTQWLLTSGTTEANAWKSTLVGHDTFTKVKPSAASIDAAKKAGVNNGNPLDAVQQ
Focal adhesion kinase 1 (Homo sapiens), sequence (Q05397 whole entry, looked up): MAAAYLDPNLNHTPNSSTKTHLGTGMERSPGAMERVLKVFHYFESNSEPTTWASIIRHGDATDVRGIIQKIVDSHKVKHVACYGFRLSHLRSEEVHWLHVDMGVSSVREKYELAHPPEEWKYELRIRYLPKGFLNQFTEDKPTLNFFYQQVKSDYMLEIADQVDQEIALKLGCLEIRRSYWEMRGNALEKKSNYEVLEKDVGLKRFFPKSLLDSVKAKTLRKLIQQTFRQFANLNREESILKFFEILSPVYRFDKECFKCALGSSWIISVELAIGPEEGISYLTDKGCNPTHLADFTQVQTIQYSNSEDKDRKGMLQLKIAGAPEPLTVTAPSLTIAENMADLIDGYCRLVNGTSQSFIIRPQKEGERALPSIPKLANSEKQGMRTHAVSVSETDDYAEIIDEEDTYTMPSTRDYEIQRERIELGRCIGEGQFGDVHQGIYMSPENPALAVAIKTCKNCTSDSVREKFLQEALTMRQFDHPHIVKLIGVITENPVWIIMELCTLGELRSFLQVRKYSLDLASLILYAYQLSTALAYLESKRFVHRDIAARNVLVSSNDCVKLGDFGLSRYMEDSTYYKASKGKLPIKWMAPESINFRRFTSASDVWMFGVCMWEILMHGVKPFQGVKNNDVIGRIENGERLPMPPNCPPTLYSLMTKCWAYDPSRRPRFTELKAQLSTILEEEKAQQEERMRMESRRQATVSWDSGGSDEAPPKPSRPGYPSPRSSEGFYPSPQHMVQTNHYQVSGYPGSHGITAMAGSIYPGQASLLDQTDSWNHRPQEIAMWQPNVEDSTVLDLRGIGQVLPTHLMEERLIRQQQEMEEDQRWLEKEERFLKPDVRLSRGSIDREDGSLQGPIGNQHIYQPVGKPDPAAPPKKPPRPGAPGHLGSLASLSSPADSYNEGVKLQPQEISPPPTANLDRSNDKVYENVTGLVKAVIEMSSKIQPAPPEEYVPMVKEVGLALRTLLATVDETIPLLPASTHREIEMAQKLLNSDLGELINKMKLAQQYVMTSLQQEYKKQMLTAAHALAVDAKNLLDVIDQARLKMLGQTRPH
Torsin-1A (Homo sapiens), sequence (O14656 whole entry, looked up): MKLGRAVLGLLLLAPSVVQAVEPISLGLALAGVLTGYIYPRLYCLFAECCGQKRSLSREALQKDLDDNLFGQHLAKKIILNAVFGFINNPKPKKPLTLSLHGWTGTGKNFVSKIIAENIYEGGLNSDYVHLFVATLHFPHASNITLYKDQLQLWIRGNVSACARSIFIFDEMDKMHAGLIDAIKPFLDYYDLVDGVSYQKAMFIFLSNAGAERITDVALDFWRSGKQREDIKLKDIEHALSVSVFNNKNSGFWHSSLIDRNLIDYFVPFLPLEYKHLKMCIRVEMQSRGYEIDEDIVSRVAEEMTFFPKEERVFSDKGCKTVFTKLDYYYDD
Luciferin 4-monooxygenase (Photinus pyralis), sequence (P08659 whole entry, looked up): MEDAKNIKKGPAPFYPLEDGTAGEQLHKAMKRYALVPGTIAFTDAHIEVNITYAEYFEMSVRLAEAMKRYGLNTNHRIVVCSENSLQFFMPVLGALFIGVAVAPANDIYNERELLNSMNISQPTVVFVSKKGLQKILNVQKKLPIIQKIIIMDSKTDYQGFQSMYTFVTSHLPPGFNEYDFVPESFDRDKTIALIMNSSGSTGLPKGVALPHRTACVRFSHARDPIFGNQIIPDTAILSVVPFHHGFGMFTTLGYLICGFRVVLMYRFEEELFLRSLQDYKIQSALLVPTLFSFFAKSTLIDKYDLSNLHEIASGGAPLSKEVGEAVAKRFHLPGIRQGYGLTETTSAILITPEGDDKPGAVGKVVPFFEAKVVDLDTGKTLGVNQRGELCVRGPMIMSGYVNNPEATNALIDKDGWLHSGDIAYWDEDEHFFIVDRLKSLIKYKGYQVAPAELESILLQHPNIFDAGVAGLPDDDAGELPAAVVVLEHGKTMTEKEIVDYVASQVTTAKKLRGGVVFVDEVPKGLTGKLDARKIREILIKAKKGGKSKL
Follistatin (Homo sapiens), sequence (P19883 whole entry, looked up): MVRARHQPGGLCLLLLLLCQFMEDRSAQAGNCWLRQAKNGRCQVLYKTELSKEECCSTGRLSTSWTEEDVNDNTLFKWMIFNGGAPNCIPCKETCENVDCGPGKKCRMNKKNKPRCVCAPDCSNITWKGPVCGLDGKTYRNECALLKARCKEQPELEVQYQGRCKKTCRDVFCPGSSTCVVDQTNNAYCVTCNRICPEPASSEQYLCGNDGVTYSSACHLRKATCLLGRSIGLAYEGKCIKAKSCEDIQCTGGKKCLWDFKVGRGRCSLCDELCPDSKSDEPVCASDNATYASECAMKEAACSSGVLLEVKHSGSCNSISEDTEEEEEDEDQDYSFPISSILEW
Fibroblast growth factor 2 (Homo sapiens), sequence (P09038 whole entry, looked up): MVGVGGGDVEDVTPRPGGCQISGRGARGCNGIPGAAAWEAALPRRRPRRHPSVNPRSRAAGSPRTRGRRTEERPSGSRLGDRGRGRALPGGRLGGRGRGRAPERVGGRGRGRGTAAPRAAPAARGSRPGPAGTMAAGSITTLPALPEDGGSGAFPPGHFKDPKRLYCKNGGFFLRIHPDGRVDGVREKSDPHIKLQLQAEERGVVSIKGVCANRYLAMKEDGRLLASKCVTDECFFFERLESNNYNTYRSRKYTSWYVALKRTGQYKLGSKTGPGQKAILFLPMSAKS

COc1ccc([Si](C)(C)[C@@H]2[C@@H](CCO)O[C@]3(C(=O)N(Cc4ccc(N(C=O)c5ccccc5)cc4)c4ccccc43)[C@H]2C)cc1
composite z-score [1]: 0.297 | composite z-score [2]: 0.34 | composite z-score [3]: 0.0744 | composite z-score [4]: 0.845 | composite z-score [5]: 0.735 | composite z-score [6]: 0.526 | z-score [7]: -0.0272 | composite z-score [8]: 0.0434 | composite z-score [9]: 1.06 | z-score [10]: 0.0379 (inactive) | composite z-score [11]: 0.0862 | z-score [12]: -6.2 (inactive) | z-score [13]: 0.00917 (inactive) | z-score [14]: 4.55 (inactive) | z-score [15]: 1.03 (inactive) | composite z-score [16]: 0.426 | composite z-score [17]: 0.106 | composite z-score [18]: 0.164 | composite z-score [19]: 0.469 | composite z-score [20]: 0.868

CN(C)CCCC[C@@H]1NC(=O)[C@@H]2C[C@H](C(=O)NCCCCCCN)[C@H](c3cccc(OCCO)c3)N2C1=O
composite z-score [1]: 3.34 | composite z-score [2]: 1.2 | composite z-score [3]: 1.48 | composite z-score [4]: 0.936 | composite z-score [5]: 0.861 | composite z-score [6]: 0.357 | z-score [7]: -0.9 | composite z-score [8]: 0.409 | composite z-score [9]: 1.49 | z-score [10]: 0.132 (inactive) | composite z-score [11]: 0.017 | z-score [12]: -0.96 (inactive) | z-score [13]: 0.168 (inactive) | z-score [14]: 0.139 (inactive) | z-score [15]: -0.347 (inactive) | composite z-score [16]: 2.1 | composite z-score [17]: 0.831 | composite z-score [18]: 1.17 | composite z-score [19]: 1.99 | composite z-score [20]: 0.68

COc1ccc([Si](C)(C)[C@H]2[C@H](CC(=O)N3Cc4ccccc4C[C@H]3CO)O[C@@]3(C(=O)N(Cc4cccc(N5CCC5=O)c4)c4ccccc43)[C@@H]2C)cc1
composite z-score [1]: 0.322 | composite z-score [2]: 1.19 | composite z-score [3]: 0.527 | composite z-score [4]: 0.135 | composite z-score [5]: 1.33 | composite z-score [6]: 1.47 | z-score [7]: 0.526 | composite z-score [8]: 1.22 | composite z-score [9]: 0.107 | z-score [10]: -0.796 (inactive) | composite z-score [11]: 0.512 | z-score [12]: -3.64 (inactive) | z-score [13]: 0.187 (inactive) | z-score [14]: 7.57 (inactive) | z-score [15]: -0.86 (inactive) | composite z-score [16]: -0.0369 | composite z-score [17]: 0.0183 | composite z-score [18]: 0.906 | composite z-score [19]: 0.838 | composite z-score [20]: 1.74

NC(=O)NCC#Cc1ccc2c(c1)[C@]1(C(=O)N2)[C@H](C(N)=O)[C@H]2C(=O)O[C@H](c3ccccc3)[C@H](c3ccccc3)N2[C@@H]1c1ccc(O)cc1
composite z-score [1]: -0.407 | composite z-score [2]: -0.655 | composite z-score [3]: -0.209 | composite z-score [4]: 0.513 | composite z-score [5]: 0.336 | composite z-score [6]: 0.383 | z-score [7]: -1.27 | composite z-score [8]: -1.01 | composite z-score [9]: 0.623 | z-score [10]: -0.192 (inactive) | composite z-score [11]: 0.0344 | z-score [12]: -0.0803 (inactive) | z-score [13]: -0.00225 (inactive) | z-score [14]: 0.712 (inactive) | z-score [15]: -0.0696 (inactive) | composite z-score [16]: -0.104 | composite z-score [17]: 1.34 | composite z-score [18]: 0.2 | composite z-score [19]: 1 | composite z-score [20]: -0.41

O=C1O[C@H](c2ccccc2)[C@H](c2ccccc2)N2[C@H]1[C@@H](C(=O)N1CCCCCCC1)[C@]1(C(=O)Nc3ccc(C#CC4=CCCCC4)cc31)[C@H]2c1ccc(OCCO)cc1
composite z-score [1]: 2.15 | composite z-score [2]: 1.26 | composite z-score [3]: 3.18 | composite z-score [4]: 0.9 | composite z-score [5]: 1.49 | composite z-score [6]: 0.833 | z-score [7]: -1.3 | composite z-score [8]: 1.65 | composite z-score [9]: 1.47 | z-score [10]: -1.2 (inactive) | composite z-score [11]: 1.79 | z-score [12]: -5.63 (inactive) | z-score [13]: -0.761 (inactive) | z-score [14]: 0.182 (inactive) | z-score [15]: -0.617 (inactive) | composite z-score [16]: 3.17 | composite z-score [17]: 2.23 | composite z-score [18]: 1.5 | composite z-score [19]: 1.88 | composite z-score [20]: 1.59
